# Laboratory results published in paper PMC5540273 (PLoS ONE, 2017).
# Where “and” joins values, the source holds several entries; their conditions need not be identical. Equal values may be shown once.
# System: T1, ERK1
# T1 construct: gene MAPK3
# Details: concentration: 1 μM, replicates: in singlicate; 1 µM; n = 1
# 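Note: KINOMEscan kinase panel screen.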
row,SMILES,%Inh
1,NCCNS(=O)(=O)c1ccc(-c2ccnc3[nH]ccc23)cc1 [GSK977617],8% and 0%
2,CC(C)(CN)c1nc(-c2ccc(Cl)c(O)c2)c(-c2ccncc2)[nH]1.O=C(O)C(F)(F)F [SB-477794],0% and 11%
3,Cl.Cl.Cl.Fc1ccc(-c2ncn(C3CCNCC3)c2-c2ccnc(Nc3ccccc3)n2)cc1 [SB-238039],60% and 11%

# Same assay, conditions: concentration: 1 μM, replicates: in singlicate; n = 1
row,SMILES,%Inh
1,N#Cc1c(N2CCOCC2)sc(-c2ccn[nH]2)c1-c1ccc(Cl)cc1,0%
2,c1ccc(-c2cc(-c3c[nH]nc3-c3ccccn3)ccn2)cc1 [GW576604],8%
3,O=C(NCCCN1CCOCC1)c1cccc(Nc2nccc(Nc3ccc(Oc4ccccc4)cc3)n2)c1 [GW663929],0%
4,CCCCCc1nc2c(N)ncnc2n1CCCCC [SKF-97255],0%
5,Cc1c(Cn2c(C)nn3c(=O)cc(N4CCOC(C)C4)nc23)cccc1C(F)(F)F (stereo not shown) [GSK2344444],0%
6,O=C(NCCNc1ccnc(Nc2ccc(F)cc2)n1)c1cc2ccccc2s1 [GSK1379874],0%
7,CC(C)Oc1ccc2c(-c3ccnc(Nc4ccc(N5CCN(C)CC5)cc4)n3)cnn2n1 [GW696155],0%
8,COc1cc2c(cc1OCCN1CCN(C)CC1)ncc1c3ccc(C#N)cc3[nH]c21,0%
9,CC(=O)Nc1ccc(COc2ccc(Nc3ccnc4cc(-c5ccccn5)ccc34)cc2)cc1.Cl [GW440148],0%
10,CC(C)(C)n1cnc2c(N)ncnc21 [SKF-97359],0%
